Most compounds without a hit are left out; they make up all but 15% or so of the library.
ALOX12 inh = Primary qHTS assay for inhibitors of human arachidonate 12S-lipoxygenase (ALOX12): Round 2 | actives 1.1% (n = 580,000) | Potency, µM (series often up to 108 µM), inactives show at the top dose activity change, negative = inhibition, hits mostly inhibitors | purified 12hLO, xylenol orange hydroperoxide absorbance | Polyunsaturated fatty acid lipoxygenase ALOX12 (Homo sapiens), P18054
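Purified human 12hLO (150 nM final) in 25 mM Hepes, 0.01% Triton X-100, pH 7.0 was preincubated 15 min at room temperature with compound. Then 40 uM arachidonic acid was added, 30 min. Hydroperoxide was read by Fe-XO absorbance ratio 573/405 nm.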
TDP1 cell noCPT = qHTS for Inhibitors of human tyrosyl-DNA phosphodiesterase 1 (TDP1): qHTS in cells in absence of CPT; DT40 Tdp1-/- hTDP1 cells, no CPT, ATP luminescence, 48 h; Potency, µM (highest dose often 46.2 µM), without a hit: top-dose activity change, negative = growth inhibition, most hits filed as inhibitors; actives 15% (n = 420,000); AID 686978, 2013; note: nearly all actives have a fitted effect of over 55% in size
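DT40 Tdp1-/-;hTDP1 cells, no CPT (DMSO vehicle only), 400 cells/well; compounds pin-transferred; ≥48 hr, 37 °C; CellTiter-Glo 30 min RT dark, luminescence read.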
VP16 counter = VP16 counterscreen qHTS for inhibitors of ROR gamma transcriptional activity; Drosophila S2 Gal4-VP16 UAS-luciferase, luminescence, 20 h; Potency, µM (highest dose often 53.6 µM), without a hit: at the highest dose activity, negative = inhibition, actives largely listed as inhibitors; actives 3.5% (n = 310,000);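 note: Gal4-VP16 expression switched on by copper sulfate through the metallothionein promoter; nearly all actives have a fitted effect of over 50% in size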
RORgamma inh = qHTS for inhibitors of ROR gamma transcriptional activity | Drosophila S2 Gal4-RORgamma UAS-luciferase reporter, 20 h | actives 5.4% (n = 310,000) | Nuclear receptor ROR-gamma (Mus musculus), P51450 | Potency, µM (series often up to 53.6 µM), for inactives: at the top dose activity change, negative = inhibition, hits mostly inhibitors; note: nearly all actives have a fitted effect of over 60% in size
Target sequence (P51450 whole entry, looked up, the tested form may be a part): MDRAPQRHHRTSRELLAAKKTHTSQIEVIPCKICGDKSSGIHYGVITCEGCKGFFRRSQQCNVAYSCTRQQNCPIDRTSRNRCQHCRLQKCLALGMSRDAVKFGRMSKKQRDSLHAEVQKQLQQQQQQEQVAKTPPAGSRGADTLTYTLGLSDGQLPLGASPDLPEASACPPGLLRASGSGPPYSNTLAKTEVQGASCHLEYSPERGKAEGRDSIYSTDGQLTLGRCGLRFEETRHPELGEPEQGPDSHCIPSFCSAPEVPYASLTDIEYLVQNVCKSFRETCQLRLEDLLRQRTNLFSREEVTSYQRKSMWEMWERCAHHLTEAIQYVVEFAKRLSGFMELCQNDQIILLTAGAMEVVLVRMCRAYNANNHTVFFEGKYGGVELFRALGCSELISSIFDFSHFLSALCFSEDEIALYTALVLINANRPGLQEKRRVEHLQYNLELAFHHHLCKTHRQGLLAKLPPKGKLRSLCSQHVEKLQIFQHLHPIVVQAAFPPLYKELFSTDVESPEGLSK
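ROR gamma transcriptional activity was tracked as Gal4-UAS luciferase output in stably transfected Drosophila Schneider cells, with compound added 1 hr before 700 uM copper sulfate induction and a 20 hr ambient-temperature incubation.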
ELG1 DNA repair = qHTS screen for small molecules that inhibit ELG1-dependent DNA repair in human embryonic kidney (HEK293T) cells expressing luciferase-tagged ELG1; Potency, µM (highest dose often 46.1 µM), for the others: top-dose activity change, negative = inhibition, hits mostly inhibitors; AID 504467, 2011; actives 2.3% (n = 330,000); HEK293T ELG1-luciferase reporter, luminescence, 16 h; DNA damage induced by 5-fluorouridine; note: nearly all actives have a fitted effect of over 55% in size
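Overnight (16 hr) co-exposure of 2,000 cells/well to 5-fluorouridine and compound at 37 °C preceded detection. Luciferase was quantified via ONE-Glo luminescence; loss of signal denotes inhibition.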
TDP1 cell CPT = qHTS for Inhibitors of human tyrosyl-DNA phosphodiesterase 1 (TDP1): qHTS in cells in presence of CPT; chicken DT40 Tdp1-/-;hTDP1 cells + 20 nM CPT, ATP luminescence, 48 h; Potency, µM (top dose mostly 46.2 µM), for the others: at the highest dose activity change, negative = growth inhibition, hits mostly inhibitors; actives 12% (n = 420,000); note: nearly all actives have a fitted effect of over 55% in size
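Cell growth measured by CellTiter-Glo luminescence after a minimum 48 h, 37 C compound exposure with 20 nM CPT in Tdp1-knockout DT40 cells stably expressing hTDP1, seeded 400/well; qHTS titration format.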
Starred values were filed as active, the others as inactive; ? = inconclusive; . = not tested or not shown; ! = not confirmed by another sample; [ ] = dose if it differs, or a comment. Calls come from the whole dose curve; as a rule, active = well fitted curve in the direction sought with a large enough effect; inconclusive = small, poorly fitted or top-dose-only effect, or another doubt; inactive = no such curve, though single readings can be large; an effect the other way counts as inactive or inconclusive. % is set by controls: 0 for no effect and ±100 for the full control effect; potency is the fitted concentration of half-maximal effect.

SMILES | ALOX12 inh | TDP1 cell noCPT | VP16 counter | RORgamma inh | ELG1 DNA repair | TDP1 cell CPT
O=C(NC1CC1)c1cc(Br)cn2ccnc12 | 51.3%[176 µM] | . | . | . | . | .
CC1CCN(C(=O)CSc2nc(-c3ccccc3)no2)CC1 | -12.0% | -24.6% | . | . | . | -16.3%
O=C(CN1CCCCCC1)NC(c1ccccc1)c1ccccc1 | ? | ? | 8.7% | 11.0%[1.91 µM] | -2.2% | -26.4%
CS(=O)(=O)c1ccc(C(=O)Nc2c(Cl)cc(NC(=O)c3cnccn3)cc2Cl)cc1 | -3.3% | . | . | . | . | .
CCCc1nc2ccccc2n1CC(O)c1ccc(F)cc1 (stereo not given) | -4.5% | . | . | . | . | .
Cc1nc(-c2ccc(NC(=O)c3ccccc3)cc2)cs1 | -69.9% | ? | 5.5% | -35.2% | ? | 18.4µM*
CCN1CCN(C(c2cccs2)C(C)NC(=O)c2c(F)cccc2F)CC1 (stereo not given) | -5.7% | 0.8% | -3.2% | 27.3% | 1.9% | -2.8%
Cc1cc(N2CCN(C)CC2)n2cc(-c3ccc(F)cc3)nc2n1 | 11.9% | ? | -5.0%[0.365 µM] | 24.1% | 2.4% | -6.6%
COc1cc(Br)c2cc(C(=O)O)[nH]c2c1OC | -11.0% | . | . | . | . | .
CN(C)c1ccc(/C=N/n2c(COc3ccccc3)n[nH]c2=S)cc1 | ? | -28.2% | 3.98µM* | 3.16µM* | -25.7% | -19.6%
COc1ccc(NC(=O)C2Cc3c(-c4cccc(F)c4)ccnc3O2)cc1OC (stereo not given) | -9.9% | 4.61µM* | . | . | . | 7.31µM*
COC(=O)c1ccc(N2CCOCC2)c(NC(=O)c2cc3ccccc3o2)c1 | 0.0% | -1.5% | . | . | . | 3.4%
Cn1cc(C(C(=O)O)N2CCN(Cc3cccc(Cl)c3)CC2)c2cc(C(=O)O)ccc21 (stereo not given) | -33.9% | . | . | . | . | .
O=C(Cn1cc(S(=O)(=O)N2CCCC2)ccc1=O)c1c[nH]c2ccccc12 | -7.8% | . | . | . | . | .
CCCn1c(C)cc(C(=O)COC(=O)c2ccc[nH]c2=O)c1C | -20.1% | ? | 6.31µM* | 3.98µM* | ? | -25.8%
NC(=O)CSc1nc2ccccc2n1Cc1ccccc1F | 0.0% | ? | 2.5% | 4.8% | -10.3% | -25.2%
COc1cccc(NC2c3ccccc3C(=O)N2Cc2ccco2)c1 (stereo not given) | 9.0% | 23.1µM* | 1.8% | 34.4% | -15.7% | 20.6µM*
O=C(NCC1CCCO1)c1ccc(Oc2ccc([N+](=O)[O-])cc2)cc1 (stereo not given) | -11.2% | 23.1µM* | -0.4% | ? | 0.0% | ?
Cc1cc(C)n(-c2nc(SCCN(C)C)c3c4c(sc3n2)COC(C)(C)C4)n1 | 21.8% | 17.8µM* | 7.08µM* | 5.01µM* | 18.4µM* | 22.4µM*
CCC[C@H]1NC(=O)[C@H](C)N(C)C(=O)C(C)(C)C(=O)C(C)NC(=O)[C@H](Cc2ccc(OC)cc2)N(C)C(=O)[C@H](C(C)C)N(C)C(=O)CNC(=O)[C@H](CC(C)C)N(C)C(=O)CNC(=O)[C@H]([C@@H](C)CC)OC(=O)[C@H]1C (stereo not given in full) | ? | 0.0206µM* | . | . | ? | 0.0326µM*
CCCCn1cnc2c1c(=O)n(CC(O)COc1ccccc1)c(=O)n2CCC (stereo not given) | -2.1% | . | . | . | . | .
Fc1ccc(Nc2ccnc(-c3ccc4c(c3)OCO4)n2)cc1 | 17.8µM* | -18.6% | -8.3% | 30.4% | . | ?
COc1ccc2c(c1)c(CN1CCC3(CC1)CC(C(=O)N1CCOCC1)N(C)C3)cn2C (stereo not given) | 62.3% | . | . | . | . | .
Cc1cccc(C#Cc2ccccc2)n1 | ? | 29.9µM*! | ? | 14.1µM* | ? | ?
COc1ccc(N2C(=O)C(Cl)=C(Nc3ccc(OC)cc3OC)C2=O)cc1 | 27.1% | ? | -12.8% | ? | 20.6% | 2.5%
SMILES | ALOX12 inh | TDP1 cell noCPT | VP16 counter | RORgamma inh | ELG1 DNA repair | TDP1 cell CPT
CCOC(=O)Cc1csc(NC(=O)Cc2ccc(Cl)cc2)n1 | ? | -24.9% | -12.1% | 44.1% | ? | ?
S=C(N/N=C/c1ccc(Br)cc1)N1CCCCC1 | -25.2% | ? | 0.891µM* | 1.41µM* | ? | 1.16µM*
COCCN1CCC(N2CCN(S(=O)(=O)c3ccc(C)c(C)c3)CC2)C1=O (stereo not given) | 21.0% | . | . | . | . | .
COc1cc(C(=O)NCC2(c3ccccc3)CC2)cc(OC)c1OC | -22.9% | . | . | . | . | .
CN(CC(=O)Nc1ccc(Cl)c(C(F)(F)F)c1)C(=O)CCCNC(=O)c1ccc(Cl)cc1 | -5.6% | 14.6µM* | . | . | -2.6% | 20.6µM*
CCOC(=O)N1CCN(C(=S)NC(=O)c2cncc(Br)c2)CC1 | -29.4% | ? | 2.51µM* | 1.12µM* | 23.1% | ?
NCCCN(Cc1ccc(Cl)cc1)c1ccc(Br)cn1 | . | 7.94µM* | . | . | . | 10µM*
CCN(CC)C(=O)C1CCCN(C(=O)c2cc(COc3ccc4ncccc4c3)on2)C1 (stereo not given) | -1.5% | 5.8µM* | ? | 31.3% | ? | 16.4µM*
CN(CCSc1ccc(Cl)cc1)Cc1nc2ccccc2c(=O)[nH]1 | -14.3% | . | . | . | . | .
O=C(CC1N=C2c3ccccc3N=C(SCC(=O)Nc3ccc(F)cc3)N2C1=O)NCc1ccc2c(c1)OCO2 (stereo not given) | ? | -20.4% | . | . | . | ?
CC(C)C(=O)N[C@H]1[C@H](O)[C@H](O)C[C@@H]1c1ccc(N2CCOCC2)nc1 | 58.3%[176 µM] | . | . | . | . | .
CC(C)CCN1CCC(O)(c2csc(CN3CCc4ccccc4C3)n2)CC1 | 39.0%[176 µM] | . | . | . | . | .
CCOC(=O)c1ccc(-c2ccc(N3C(c4ccsc4)=Cc4ccc(F)cc4C3c3c[nH]c4ccc(C#N)cc34)cc2)cc1F (stereo not given) | 0.0% | ? | . | . | . | -22.5%
CCCN(C(=O)CCc1nc(-c2ccc(OC)cc2)no1)c1ccccc1F | -5.1% | 16.4µM* | . | . | . | ?
O=c1cc(N2CCN(c3ccc(F)cc3)CC2)[nH]c(=O)n1Cc1ccc(F)cc1 | 40.1% | 8.2µM* | 19.8% | -19.1% | ? | 9.2µM*
CCN(CC)CC(=O)Nc1nc(-c2ccc(Cl)cc2)cs1 | -6.5% | ? | 20µM* | 8.91µM* | 0.0% | ?
CC(=O)c1ccc(-c2ccc3c4c(ccc3c2)OC(CNC(=O)[C@@H]2CCCN2C(C)=O)C4)s1 (stereo not given in full) | -0.4% | ? | . | . | . | ?
CC(=O)c1cc(-c2ccc(F)cc2)n(CC(=O)Nc2cc(C)cc(C)c2)c1C | -23.2% | ? | . | . | . | ?

High-throughput results (PubChem BioAssay)
